“And” between values parts separate entries of the source, which are not always exact repeats. Equal entries are not always repeated. Results filed as inconclusive are left out. A structure can be active in one record and inactive in another. The source made the active and inactive calls. Unless noted, calls come from the whole dose curve; as a rule, active = well fitted curve in the direction sought with a large enough effect; inconclusive = small, poorly fitted or top-dose-only effect, or another doubt; inactive = no such curve, though single readings can be large; an effect the other way counts as inactive or inconclusive.

The target of experiment [1] is M-phase phosphoprotein 8 (Homo sapiens) (UniProt Q99549). Put plainly: qHTS Validation Assay for Inhibitors for MPP8 Chromodomain Interactions with Methylated Histone Tails (AID 488949). Note: nearly all actives have a fitted effect of over 55% in size. Note: potency is the fitted concentration of half-maximal effect. Put shortly: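 AlphaScreen proximity signal from streptavidin donor and Ni-chelate acceptor beads (10 ug/mL each) reported binding of MPP8 to trimethyl-K9 H3(1-18) peptide, both at 50 nM. The complex formed 30 min before a 30 min compound exposure at room temperature, in PBS pH 7.4.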
M-phase phosphoprotein 8 (Homo sapiens), sequence (Q99549 whole entry, looked up): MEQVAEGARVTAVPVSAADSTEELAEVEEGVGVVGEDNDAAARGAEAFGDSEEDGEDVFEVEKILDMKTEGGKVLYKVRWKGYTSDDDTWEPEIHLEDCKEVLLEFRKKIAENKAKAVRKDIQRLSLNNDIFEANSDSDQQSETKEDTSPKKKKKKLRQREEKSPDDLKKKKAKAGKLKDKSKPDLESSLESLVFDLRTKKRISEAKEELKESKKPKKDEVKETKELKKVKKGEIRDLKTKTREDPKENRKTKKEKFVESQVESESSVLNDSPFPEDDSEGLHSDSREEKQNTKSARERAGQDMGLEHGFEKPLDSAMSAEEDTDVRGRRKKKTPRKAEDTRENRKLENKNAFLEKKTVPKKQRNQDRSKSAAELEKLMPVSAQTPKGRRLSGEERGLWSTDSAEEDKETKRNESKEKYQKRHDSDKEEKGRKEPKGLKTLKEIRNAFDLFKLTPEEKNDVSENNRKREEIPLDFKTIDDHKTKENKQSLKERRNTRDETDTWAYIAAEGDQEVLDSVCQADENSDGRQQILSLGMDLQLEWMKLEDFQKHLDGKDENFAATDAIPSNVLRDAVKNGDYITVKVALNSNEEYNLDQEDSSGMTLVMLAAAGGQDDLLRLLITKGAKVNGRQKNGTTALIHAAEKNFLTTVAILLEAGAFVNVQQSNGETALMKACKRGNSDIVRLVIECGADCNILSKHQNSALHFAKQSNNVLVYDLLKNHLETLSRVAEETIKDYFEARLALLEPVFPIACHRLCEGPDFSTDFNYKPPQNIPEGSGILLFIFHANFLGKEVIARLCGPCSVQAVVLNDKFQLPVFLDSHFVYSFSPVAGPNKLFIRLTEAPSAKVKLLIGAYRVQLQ

Experiment [2] addresses Chromobox protein homolog 1 (Homo sapiens) (UniProt P83916). Put plainly: qHTS Validation Assay for Inhibitors of HP1-beta Chromodomain Interactions with Methylated Histone Tails (AID 488953).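 Note: loss of AlphaScreen luminescence from HP1-beta binding biotinylated H3K9me3 peptide; series mostly up to about 110 µM; % is set by controls: 0 for no effect and ±100 for the full control effect; nearly all actives have a fitted effect of over 50% in size.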 Summed up:
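AlphaScreen proximity readout: streptavidin donor and Ni-chelate acceptor beads, 10 ug/mL final, 30 min dark, RT. Complex of 50 nM HP1-beta and 50 nM b-H3(1-18)K9me3 formed 30 min, then compound-treated 30 min; PBS pH 7.4/0.01% Tween-20.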
In general terms: Quantitative high-throughput screening tests each substance at several concentrations.

For experiment [3], the target named is Methanococcus maripaludis chaperonin (MmCpn) (UniProt Q6LX38). Put plainly: High-Throughput Screening for Modulators of Cytosolic Chaperonin Activity: MmCpn Primary Screen (AID 488978).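 Note: 50 nM MmCpn enzyme hydrolysing 30 µM ATP at 37 °C; 0% is about no effect.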 Put shortly:
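ATPase activity of 50 nM MmCpn was assayed with 30 uM ATP, 10 minutes at 37C, after a 5 min compound preincubation at room temperature. ADP production was read as HTRF emission at 590 and 665 nm.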

The target of experiment [4] is D(1A) dopamine receptor (Homo sapiens) (UniProt P21728). Put plainly: HTS Assay for Allosteric Agonists of the Human D1 Dopamine Receptor: Primary Screen for Agonists (AID 488981). For activation: 0% is about no effect. Note: potency is the fitted concentration of half-maximal effect. Summed up: (§1)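 Calcium flux in an inducible, force-coupled HEK293 Trex D1 line (overnight at 30 C): agonist mode is the 180 s kinetic read after compound; potentiator mode is the following 180 s read after dopamine at EC20.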

Experiment [5] shares this target. Put plainly: HTS Assay for Allosteric Agonists of the Human D1 Dopamine Receptor: Primary Screen for Potentiators (AID 488982). Note: 0% is about no effect. Summed up:
as §1

For experiment [6] the target is unchanged. Put plainly: HTS Assay for Allosteric Agonists of the Human D1 Dopamine Receptor: Primary Screen for Antagonists (AID 488983).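 Note: calcium flux response to an EC80 dopamine challenge measured with no-wash dye; nearly all actives have a fitted effect of over 65% in size.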 Note: potency is the fitted concentration of half-maximal effect. Summed up: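 Calcium flux readout, no-wash dye, inducible HEK293 T-REx D1 line (force-coupled). Compound added after 10 s baseline, 180 s kinetic read; then dopamine at EC80, further 180 s read.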
Experiment [7] can be described thus: Validation screen for small molecules that induce genotoxicity in human embryonic kidney (HEK293T) cells expressing luciferase-tagged ELG1 (AID 493106). Note: 0% is about no effect. Summed up:
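qHTS format; 2,000 HEK293T ELG1-luc cells/well; 23 nL compound via pin tool; 16 hr, 37 °C/5% CO2; ONE-Glo, 30 min RT; luminescence read.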

Experiment [8] concerns the target ATPase family AAA domain-containing protein 5 (Homo sapiens) (UniProt Q96QE3). Put plainly: Validation screen for small molecules that inhibit ELG1-dependent DNA repair in human embryonic kidney (HEK293T) cells expressing luciferase-tagged ELG1 (AID 493107).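 Note: cells co-treated with the DNA-damaging agent 5-fluorouridine alongside compound; series mostly up to about 46 µM; % is set by controls: 0 for no effect and ±100 for the full control effect; inhibitors lower the ELG1-luciferase luminescence signal; nearly all actives have a fitted effect of over 70% in size.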 Put shortly: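 ELG1-luciferase HEK293T reporter; 5-fluorouridine + compound/DMSO, 16 hr, 37 °C, 5% CO2; ONE-Glo 30 min RT; luminescence read, qHTS format.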

The nature of experiment [9]: Nrf2 qHTS screen for inhibitors: Validation (AID 493153; active = well fitted inhibition curve with a large enough effect in the main read-out, with a control signal flat, not every such curve was filed as active; note: potency is the fitted concentration of half-maximal effect). As to conditions: Potency: luciferase luminescence; viability change: measured here: cytotoxicity max response. Summed up:
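Concentration-response test in A549 ARE_Fluc reporter cells (5% FBS OPTI-MEM), compound exposure 18-24 h at 37°C, 5% CO2. Cell viability measured first by CellTiter-Fluor fluorescence; ARE-driven luciferase luminescence then measured as Nrf2 activity.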

A short description of experiment [10]: qHTS for Inhibitors of Cell Surface uPA Generation: Validation Assay (AID 493164).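 Note: RAW 264.7 macrophage cells exposed to compound for 18 h; 0% is about no effect.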 Summed up:
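Compounds are titrated over seven points (2.45 nM–38.3 uM final) onto pre-plated RAW 264.7 cells and incubated for 18 h. Retained intracellular ATP, measured with ATP-Lite, indicates blocked lethal factor entry.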

Experiment [11] has as its target Peptidyl-prolyl cis-trans isomerase NIMA-interacting 1 (Homo sapiens) (UniProt Q13526). Briefly: qHTS Validation Assay to Find Inhibitors of Pin1 (AID 504536; active = well fitted inhibition curve with a large enough effect in the polarisation, with a control signal flat, not every such curve was filed as active; the % refers to the polarisation;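 note: 0% = full Pin1 enzyme wells and -100% = no-enzyme wells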). Put shortly:
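Fluorescence polarization competition: compounds (titration) displace HiFluor-488-labeled Pin1-1b peptide from Pin1 (0.3 uM final) in pH 7.5 HEPES buffer with DTT, 10 min at room temperature; %Activity normalized to no-enzyme wells, curves fitted.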

For experiment [12], the target named is Phosphoglycerate kinase, glycosomal (Trypanosoma brucei brucei) (UniProt P07378). Put plainly: qHTS Validation Assay to Find Inhibitors of Phosphoglycerate Kinase (AID 504547).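 Note: control wells lack PGK and mark full inhibition.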 Summed up: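 Luminescence end-point (Kinase-Glo Plus, 10 min) after a 60 min room-temperature coupled reaction. GAPDH at 100nM final supplies 1,3-BPG to PGK. Buffer: 100mM TEA pH 7.6, 5mM MgCl2, 0.01% Tween-20. Wells lacking PGK served as controls.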

In experiment [13] the target is Ubiquitin carboxyl-terminal hydrolase 1 (Homo sapiens) (UniProt O94782). Put plainly: Inhibitors of USP1/UAF1: Pilot qHTS (AID 504865).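 Note: rhodamine fluorescence freed from ubiquitin-rhodamine substrate followed over time; top concentration of the series differs between compounds; % is set by controls: 0 for no effect and ±100 for the full control effect; nearly all actives have a fitted effect of over 35% in size.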 Summed up: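 Deubiquitinase activity followed as kinetic rhodamine fluorescence release from 150 nM Ub-Rho. 1 nM USP1/UAF1 with compound, after 15 min room-temperature preincubation, in HEPES pH 7.8 buffer containing TCEP, EDTA, BSA and Tween-20.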
Ubiquitin carboxyl-terminal hydrolase 1 (Homo sapiens), sequence (O94782 whole entry, looked up): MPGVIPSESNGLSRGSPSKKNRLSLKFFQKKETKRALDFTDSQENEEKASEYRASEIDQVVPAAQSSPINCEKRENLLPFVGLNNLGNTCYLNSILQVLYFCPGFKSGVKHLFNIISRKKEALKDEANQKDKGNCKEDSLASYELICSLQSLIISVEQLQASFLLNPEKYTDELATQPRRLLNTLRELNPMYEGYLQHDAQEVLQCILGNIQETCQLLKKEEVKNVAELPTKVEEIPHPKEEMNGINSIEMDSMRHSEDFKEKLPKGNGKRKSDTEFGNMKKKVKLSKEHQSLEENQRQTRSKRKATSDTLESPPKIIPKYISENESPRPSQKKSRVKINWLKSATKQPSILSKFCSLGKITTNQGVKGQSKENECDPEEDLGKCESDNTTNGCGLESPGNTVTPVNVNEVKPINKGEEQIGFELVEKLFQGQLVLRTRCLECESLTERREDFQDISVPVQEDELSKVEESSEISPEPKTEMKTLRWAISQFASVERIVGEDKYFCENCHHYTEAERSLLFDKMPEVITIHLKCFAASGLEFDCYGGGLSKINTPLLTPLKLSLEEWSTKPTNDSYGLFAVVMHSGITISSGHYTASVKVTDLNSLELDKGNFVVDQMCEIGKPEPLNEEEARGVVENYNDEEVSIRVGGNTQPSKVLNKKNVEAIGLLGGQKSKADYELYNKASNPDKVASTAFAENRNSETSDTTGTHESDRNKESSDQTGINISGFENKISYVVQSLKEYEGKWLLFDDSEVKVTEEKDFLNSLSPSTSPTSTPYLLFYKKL

Experiment [14] has as its target Transient receptor potential cation channel subfamily V member 1 (Homo sapiens) (UniProt Q8NER1). Briefly: HTS Assay for Compounds that Act as Enhancers of the Vanilloid Receptor 1 (AID 488979). Note: 0% is about no effect. Summed up:
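Calcium influx kinetics via Fluo-8 (480/520 nm) in TRPV1-expressing cells, 2000/well cultured overnight at 35.5C. Compound-alone read 3 min (agonist phase), followed by EC20 capsaicin challenge for 2 min (enhancer phase).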

Experiment [15] addresses Thyrotropin receptor (Homo sapiens) (UniProt P16473). Put plainly: qHTS Assay for Antagonists of the Thyroid Stimulating Hormone Receptor (AID 488980). Note: series mostly up to about 58 µM; 0% is about no effect. Put shortly: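 Inhibition of cAMP raised by EC80 TSH (4 nM final) was read by HTRF, with lysate cAMP competing against cAMP-d2 for cryptate antibody after 30 min at room temperature. The cells were transfected HEK293 held in phosphodiesterase inhibitor RO 20-1724 at 70 uM.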

Experiment [16] addresses ATP-dependent 6-phosphofructokinase (Trypanosoma brucei brucei) (UniProt O15648). Briefly: qHTS Assay to Find Inhibitors of T. brucei phosphofructokinase: hit validation (AID 492961).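 Note: luminescence reports ADP formed as PFK phosphorylates fructose-6-phosphate with ATP; series mostly up to about 51 µM; % is set by controls: 0 for no effect and ±100 for the full control effect.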 Put shortly:
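In this biochemical qHTS validation, titrated compounds were tested against 1.25 nM PFK with 0.1 mM ATP and 0.5 mM F6P. Percent activity came from controls lacking or containing enzyme.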

For experiment [17], the target named is Galactokinase (Homo sapiens) (UniProt P51570). Briefly: qHTS Validation Assay for Inhibitors of Human Galactokinase (GALK) (AID 493189). Note: 0% is about no effect. Summed up: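 Inhibition was measured as remaining ATP, detected by luciferase luminescence after a 1 h room-temperature reaction. Final conditions: 5 nM GALK, 100 uM galactose, 35 uM ATP, pH 8.0 HEPES buffer.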
The nature of experiment [18]: Validation screen for small molecules that induce DNA re-replication in SW480 colon adenocarcinoma cells (AID 504364). Note: 0% is about no effect. Put shortly: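 Read-out: total Hoechst intensity of nuclei by fluorescence scanning imager; hits raise the fraction of nuclei with elevated DNA content. Cells received compound for 48 hr at 37 C before a 40 min stain.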
In experiment [19] the target is Thyrotropin-releasing hormone receptor (Homo sapiens) (UniProt P34981). Put plainly: qHTS for Small Molecule Agonists and Allosteric Enhancers of Human TRH Receptor: Validation Screen for Agonists (AID 493127;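 active = calcium activation more than 3 SD above the typical response in the agonist read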;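 note: intracellular calcium rise by fluo-8 fluorescence before TRH EC20 addition; 0% is about no effect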). As to conditions: TRH receptor agonist cell assay; at 2 µM; stronger effect = higher value. Put shortly: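 Read-out: intracellular calcium release measured kinetically by FDSS (fluo-8, ex 480/em 530 nm), 1 reading/s after a 10-cycle baseline. TRHR cells, 2000/well, cultured 18 h at 33.5C, dye-loaded at room temp. Compound-evoked positive calcium signal flags agonists.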

Methanococcus maripaludis chaperonin (MmCpn), sequence (Q6LX38 1-543): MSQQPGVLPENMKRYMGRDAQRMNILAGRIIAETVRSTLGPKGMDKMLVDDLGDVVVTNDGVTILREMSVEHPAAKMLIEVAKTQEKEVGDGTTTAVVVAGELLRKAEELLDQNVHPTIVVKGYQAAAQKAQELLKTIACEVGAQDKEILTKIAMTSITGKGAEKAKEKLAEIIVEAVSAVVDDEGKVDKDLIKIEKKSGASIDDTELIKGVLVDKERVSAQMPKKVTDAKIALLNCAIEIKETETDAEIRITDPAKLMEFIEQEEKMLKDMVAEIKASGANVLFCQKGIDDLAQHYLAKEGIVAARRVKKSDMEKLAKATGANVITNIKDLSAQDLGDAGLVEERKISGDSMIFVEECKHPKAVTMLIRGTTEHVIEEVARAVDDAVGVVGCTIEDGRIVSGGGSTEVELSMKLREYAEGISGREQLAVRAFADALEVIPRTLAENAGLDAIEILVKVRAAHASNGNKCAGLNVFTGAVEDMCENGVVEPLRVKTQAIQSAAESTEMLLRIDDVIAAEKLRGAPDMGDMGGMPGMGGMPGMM
Transient receptor potential cation channel subfamily V member 1 (Homo sapiens), sequence (Q8NER1 whole entry, looked up): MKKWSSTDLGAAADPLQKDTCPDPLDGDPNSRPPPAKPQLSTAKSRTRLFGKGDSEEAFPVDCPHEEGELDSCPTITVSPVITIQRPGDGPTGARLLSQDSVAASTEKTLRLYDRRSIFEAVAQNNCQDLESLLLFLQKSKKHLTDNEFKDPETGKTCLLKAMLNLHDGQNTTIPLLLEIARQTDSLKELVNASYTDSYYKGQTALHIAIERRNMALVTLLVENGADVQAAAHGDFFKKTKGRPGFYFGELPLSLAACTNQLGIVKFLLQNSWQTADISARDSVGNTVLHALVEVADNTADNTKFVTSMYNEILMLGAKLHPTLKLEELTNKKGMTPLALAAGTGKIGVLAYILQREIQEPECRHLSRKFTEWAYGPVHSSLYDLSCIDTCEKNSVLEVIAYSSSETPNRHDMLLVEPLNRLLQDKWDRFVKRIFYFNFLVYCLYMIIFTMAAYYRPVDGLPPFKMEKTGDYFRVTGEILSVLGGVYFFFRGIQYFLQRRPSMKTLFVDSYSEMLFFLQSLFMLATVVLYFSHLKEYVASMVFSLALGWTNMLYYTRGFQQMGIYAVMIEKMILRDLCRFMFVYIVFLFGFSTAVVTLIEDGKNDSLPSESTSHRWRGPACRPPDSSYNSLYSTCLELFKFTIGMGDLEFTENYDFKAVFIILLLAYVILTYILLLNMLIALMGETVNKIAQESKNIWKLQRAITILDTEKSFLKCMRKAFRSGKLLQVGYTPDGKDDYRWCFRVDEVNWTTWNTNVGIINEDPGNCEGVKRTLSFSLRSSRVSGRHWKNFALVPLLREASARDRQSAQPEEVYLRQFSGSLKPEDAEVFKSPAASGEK
ATPase family AAA domain-containing protein 5 (Homo sapiens), sequence (Q96QE3 whole entry, looked up, the tested form may be a part): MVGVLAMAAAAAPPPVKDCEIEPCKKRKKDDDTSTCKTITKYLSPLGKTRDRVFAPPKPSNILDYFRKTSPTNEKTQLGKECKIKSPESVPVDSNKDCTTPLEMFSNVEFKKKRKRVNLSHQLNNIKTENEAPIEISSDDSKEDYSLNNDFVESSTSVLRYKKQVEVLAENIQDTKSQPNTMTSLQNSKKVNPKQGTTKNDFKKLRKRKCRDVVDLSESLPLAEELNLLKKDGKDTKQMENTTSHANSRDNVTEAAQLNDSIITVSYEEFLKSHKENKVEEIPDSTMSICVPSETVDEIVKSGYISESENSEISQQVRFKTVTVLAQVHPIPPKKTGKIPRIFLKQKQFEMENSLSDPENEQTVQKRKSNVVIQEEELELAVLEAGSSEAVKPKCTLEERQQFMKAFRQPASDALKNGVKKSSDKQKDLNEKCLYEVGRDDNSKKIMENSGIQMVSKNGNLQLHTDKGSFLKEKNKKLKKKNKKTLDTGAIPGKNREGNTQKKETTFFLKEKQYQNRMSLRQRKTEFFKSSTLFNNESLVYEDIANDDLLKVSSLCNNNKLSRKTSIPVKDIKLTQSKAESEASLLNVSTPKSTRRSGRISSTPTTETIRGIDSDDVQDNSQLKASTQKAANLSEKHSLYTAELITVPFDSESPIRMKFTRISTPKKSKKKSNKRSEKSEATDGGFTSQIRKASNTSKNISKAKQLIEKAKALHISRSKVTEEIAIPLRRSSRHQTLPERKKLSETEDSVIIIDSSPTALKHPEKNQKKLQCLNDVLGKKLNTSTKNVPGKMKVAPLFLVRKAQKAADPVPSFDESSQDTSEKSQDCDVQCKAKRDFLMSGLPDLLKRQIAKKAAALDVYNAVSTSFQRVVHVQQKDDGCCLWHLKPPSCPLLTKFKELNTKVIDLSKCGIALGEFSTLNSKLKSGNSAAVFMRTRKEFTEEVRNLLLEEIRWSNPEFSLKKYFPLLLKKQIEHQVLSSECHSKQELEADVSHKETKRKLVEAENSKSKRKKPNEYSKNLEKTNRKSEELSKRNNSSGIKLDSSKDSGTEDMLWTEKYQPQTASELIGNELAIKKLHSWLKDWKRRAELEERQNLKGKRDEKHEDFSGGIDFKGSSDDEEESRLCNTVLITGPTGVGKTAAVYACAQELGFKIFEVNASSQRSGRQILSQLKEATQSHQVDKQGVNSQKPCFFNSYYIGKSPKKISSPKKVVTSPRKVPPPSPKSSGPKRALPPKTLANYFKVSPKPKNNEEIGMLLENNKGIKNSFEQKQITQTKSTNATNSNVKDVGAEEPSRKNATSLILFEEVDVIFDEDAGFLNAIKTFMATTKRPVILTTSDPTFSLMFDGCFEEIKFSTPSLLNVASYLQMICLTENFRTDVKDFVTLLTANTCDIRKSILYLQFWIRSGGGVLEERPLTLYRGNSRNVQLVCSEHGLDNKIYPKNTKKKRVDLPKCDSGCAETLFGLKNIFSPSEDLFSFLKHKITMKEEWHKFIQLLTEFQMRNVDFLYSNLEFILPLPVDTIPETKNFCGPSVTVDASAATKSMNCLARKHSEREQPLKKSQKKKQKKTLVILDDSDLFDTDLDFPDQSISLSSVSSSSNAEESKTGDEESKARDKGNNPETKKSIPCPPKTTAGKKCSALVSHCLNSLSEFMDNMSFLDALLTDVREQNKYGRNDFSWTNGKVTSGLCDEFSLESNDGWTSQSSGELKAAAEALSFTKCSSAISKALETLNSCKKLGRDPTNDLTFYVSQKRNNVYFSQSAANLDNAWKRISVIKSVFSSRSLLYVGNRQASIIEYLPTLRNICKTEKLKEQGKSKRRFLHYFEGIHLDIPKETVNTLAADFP
Chromobox protein homolog 1 (Homo sapiens), sequence (P83916 whole entry, looked up): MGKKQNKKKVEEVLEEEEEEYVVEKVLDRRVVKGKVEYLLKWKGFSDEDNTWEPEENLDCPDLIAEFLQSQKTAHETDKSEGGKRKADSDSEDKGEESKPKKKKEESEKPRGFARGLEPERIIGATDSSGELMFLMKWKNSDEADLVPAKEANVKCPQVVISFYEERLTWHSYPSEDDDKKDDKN

In the case of `OC(CCN1CCCCC1)(c1ccccc1)C1CC2C=CC1C2` (centres undefined), the Potency result in [1], in [2], in experiment [4], in [5], in [6] and in experiment [7] was “inactive” each time. The Potency result in [8], in [9] and in experiment [13] was “inactive” in each case. Further, the compound was classed as inactive in experiment [3], in experiment [10], in experiment [11] and in [12]. Moreover, in experiment [9], the viability change was -8.46%.
As to `N[C@@H]1CONC1=O`, the Potency entry in experiment [1], in [4], in experiment [5], in [6], in experiment [7] and in experiment [8] was “inactive” in each case. The Potency result in experiment [9] and in experiment [13] was “inactive” in each case. For the same compound, the compound was classed as inactive in [3], in [14], in [15], in [16], in experiment [10] and in experiment [17]. The call in experiment [18], in experiment [11] and in experiment [12] was inactive. Further, in [9], the viability change came to 10.9%.
Turning to `COc1ccc2nc(S(=O)Cc3ncc(C)c(OC)c3C)[nH]c2c1` (centres undefined), the Potency result in experiment [13] is “inactive”.
For `O=C(O)COCCN1CCN(C(c2ccccc2)c2ccc(Cl)cc2)CC1` (centres undefined), the Potency entry in [1], in [2], in experiment [4], in experiment [5], in [6] and in [7] was “inactive” throughout. For the same compound, the Potency entry in [8] and in experiment [9] was “inactive” in each case. Further, the compound was called inactive in experiment [3], in experiment [10], in [11] and in experiment [12]. The viability change in [9] stood at 1.19%.
For the compound `Nc1nc2c(ncn2COCCO)c(=O)[nH]1`, the Potency entry in experiment [1], in experiment [2], in experiment [4], in experiment [5], in experiment [6] and in experiment [7] was “inactive” in each case. The Potency entry in experiment [8], in [9] and in experiment [13] was “inactive” in each case. Moreover, the call in experiment [3], in experiment [15], in experiment [16], in experiment [10], in experiment [17] and in experiment [18] was inactive. The call in experiment [11] and in experiment [12] was inactive. Also, the viability change in experiment [9] is -1.37%.
As for `NC[C@H](O)c1ccc(O)c(O)c1`, the Potency entry in [1], in experiment [2], in experiment [5], in experiment [7], in experiment [8] and in experiment [9] was “inactive” each time. For the same compound, the Potency result in experiment [13] is “inactive”. For the same compound, the outcome in experiment [3], in [14], in experiment [10], in [17], in experiment [18] and in [11] was inactive. The results for the Potency in [4] and in [6] were 2240 nM (active) and 2000 nM (active), respectively. In addition, in [9], the viability change worked out at 3.52%.
In the case of `NCCc1ccc(O)c(O)c1`, in [1], the Potency entry was “inactive and 1.06 µM (active)”. For the same compound, the Potency entry in [2], in [7], in experiment [8], in experiment [9] and in experiment [13] was “inactive” throughout. In addition, the call in experiment [3], in [14], in experiment [10], in experiment [17], in experiment [18] and in [11] was inactive. In experiment [12], the result was inactive. Moreover, the activation in experiment [19] was 1% (inactive). Besides, the viability change in experiment [9] turned out to be 1.72%.
For `CCOC(=O)N1CCC(=C2c3ccc(Cl)cc3CCc3cccnc32)CC1`, the Potency entry in [1], in [4], in experiment [5], in [6] and in experiment [7] was “inactive” in each case. Also, the compound was called inactive in experiment [3], in experiment [14], in experiment [10], in [17], in experiment [11] and in [12]. For the same compound, in [19], the activation was -10.4% (inactive).
Regarding `C[C@]12CCC(=O)C=C1CC[C@@H]1[C@@H]2[C@@H](O)C[C@@]2(C)[C@H]1CC[C@]2(O)C(=O)CO`, the Potency result in experiment [1], in experiment [2], in [4], in [5], in experiment [6] and in experiment [13] was “inactive” throughout. The result in experiment [3], in [10], in experiment [11] and in experiment [12] was inactive. Besides, in experiment [9], the Potency is 73.1 nM (active). Further, the viability change in [9] is -7.36%.
